# Measurements as given in the supplement of paper PMC12632987.
# The full ranking holds about 1,800 sequences; the median of “median log2 fold change of GCK-ALFA target abundance (FLAG IP / Myc IP barcode read proportion)” is about 0.14, and the lowest 2% start at about -0.84. This excerpt belongs to a sample that is enriched for the lowest values.
# T1: TRAF2, Q12933
# T1 chain: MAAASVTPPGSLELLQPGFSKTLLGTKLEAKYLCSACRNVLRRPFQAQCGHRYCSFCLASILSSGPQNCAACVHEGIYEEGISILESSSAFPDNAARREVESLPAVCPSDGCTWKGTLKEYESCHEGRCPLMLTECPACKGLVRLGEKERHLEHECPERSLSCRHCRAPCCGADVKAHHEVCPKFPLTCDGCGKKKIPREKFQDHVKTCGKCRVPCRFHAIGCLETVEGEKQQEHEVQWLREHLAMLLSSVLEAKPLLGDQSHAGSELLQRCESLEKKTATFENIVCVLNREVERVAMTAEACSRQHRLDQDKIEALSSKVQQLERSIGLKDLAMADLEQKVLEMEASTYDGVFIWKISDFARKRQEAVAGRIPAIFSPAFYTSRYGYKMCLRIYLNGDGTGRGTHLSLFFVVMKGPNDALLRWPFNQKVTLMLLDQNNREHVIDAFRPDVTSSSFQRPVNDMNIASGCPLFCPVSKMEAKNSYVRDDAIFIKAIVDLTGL
# B1: traf2_out_11_155_669 (protein)
# chain: EEKQKLNNELVNELTKVSDELKEKVIKILKEAAEKHPEHKEEIEKVIESSKTLSGTSFARKAAQLFKELGLEEEAKKVEELLEEAQKKMNEIYKKYEKKL
# B2: traf2_out_17_178_1674 (protein)
# chain: DKAAKRAEISALTDELIDLTEDTGTKLLALAEAEGTLTPEELALLRAALRSSSANTLLAVAEKLAPKLKTKAEAEALLKDFKEKKKELSKKIAEAYKEYE
# B3: traf2_out_14_149_1231 (protein)
# chain: SEEAKLLAAAAELTEKIAKTLEEVLKLLKEGKLEEAKKLLKESIEELEKESKKKGVTPSQLFQLEDLLELLEKDPEAAKKFAEEALARAKENADTLKEMA
# B4: traf2_out_11_169_779 (protein)
# chain: EEAEKNRKINDFALELNDKAKEKLKEEALKLAKEAGLDEEEIKKIFEENKNKSLSAVAAALIKYFESKGKEEEAAKVLEKYEELKDEINKKSSEFIKSLE
# B5: traf2_out_1_158_912 (protein)
# chain: DTKKKLMLSSVELVVKDAVESARENGDEETAKAIEELGEKIIELVKKLAIEEGKSVEEVIEEIDKLAAEFKAKADPETAAAIERLTRRVKSALRQVEKLM
# B6: traf2_out_18_5_1953 (protein)
# chain: SREEELKEALKSAERILSKKPEIEAEAKKLGVEELYKKAVEDFTRALENGEDLAKISTKHAEELAKKIGDPEKAEDLTYEIRRYVSAEYAKEVLEEMLKA
# B7: traf2_out_20_8_2269 (protein)
# chain: MSMEEKLARAADLILDAKDLVRAVIREVLADERAPAIAAEAAAAISVSVSADDTDADILLRIRERATEALTRLAERTGDPRLEEARARVAAALDAAAAAA
# B8: traf2_out_6_156_2453 (protein)
# chain: AAEAILERTEKEIEEGIKALAAAPEERKIAEINRIAGAFYRGLQALRAAGASLEELRAAAERLLETAEKKAKEAGLDERTRNLLLASLRAVADVALAAAA
# B9: traf2_out_17_162_1558 (protein)
# chain: SEIEKRWEKLKEELKELEKRVEALEKRLERLAELTPEEIRDLLVEASEVKRRALELAEEAEKLKEKIGEEEAQKLIDEANEIAERAQRIANTLYKALEKK
# B10: traf2_out_18_167_1847 (protein)
# chain: EEEIRKRREELSDRLVELSEVKRAARLALQALETDPSKVPAALAALREKAASIPELQPLVDAAEAALAAGDREGLRATLEKLIEKAQKLMNEVLKEYEAL
# B11: traf2_out_6_156_2450 (protein)
# chain: MIEEIFEKAVKEIEELIKKLAAAPESKKIAYINKIAGTFYKALQELRESGASLEEIEEFVERLLKKAEELANEAGLDEDTKNLLLSTLSAVGEVAIANAK
# B12: traf2_out_17_162_1507 (protein)
# chain: SPLEELRRRIEEELEELRRELERLEKKMENLKSMSKEELSDLLVEASEAKARALRLAELVREHREELGEEEAERLIREAEEIAERLQRIANEAYKELLKK
# B13: traf2_out_3_89_2301 (protein)
# chain: AAAEAAKIEAARARAERYARGFRKSARFVAKQMIADGMSLDTLRGVLEAARNALVEVFREELKEQGLSEETIEELVKELTEELEKIVEEILEEAEKKRAE
# B14: traf2_out_13_95_1141 (protein)
# chain: SAEVAAKINAIADRLLAEKDAILDELEAQLKAAGLLTPELRAALEAAKRSSISTAIHRLRELAERYPEARAALEAAIARLEALRREAGREVAEILKEEKE
# B15: traf2_out_20_3_2084 (protein)
# chain: KELEEEYKKHLEKAEKLLKEAAKLADPETAKKLEELIKRLKKSEELPYSDRLVVLSEVRREVLLLAQEAKAAGNEELAKILEEAAEEINRAMNLLMKMIE
# B16: traf2_out_3_77_2274 (protein)
# chain: SMKKEEIREKLDEATTLAIASLAVNAINNPEKAEEFREMARIVHRARAIAKEKGKEEELLPLIEEAKEAADKLNEGDESALEKLKEIVKKIGELAEKWEK
# B17: traf2_out_17_60_1763 (protein)
# chain: GPEEEKEELKREARRAIEEARRLVEEVRAKLAAGTLTASEAMDWLVELTEKRRELERLLEEAEKKGEEMEELKRELERAIEEVRRTMNEVGKHLLELLEA
# B18: traf2_out_20_3_2204 (protein)
# chain: SELEEELEKRLDAAEKLLKEAQKLADPETAKTLDALIARLKASRELSYDDRLVTLSAIRAEVLALAQAAKAAGNAELAAVLEAAADELQKAMNLVYKIIE
# B19: traf2_out_17_162_1540 (protein)
# chain: SETEEELRRLREELEELEEELRRLEEISKNLETLSKEELTDLLVEASELRRRALELAERLRRLEEETGSEEARRLRERAEEIAERLQRIANEIYKELEKK
# B20: traf2_out_13_95_1086 (protein)
# chain: SKEVNEKIMEIADEMMEQILATLDALAKQVAGDPELAAAVAEARRLAETRGVNEAIHKLRELAKANPEHAELLNAAIAEIEAIKKEASKKISELLKEEEE
# B21: traf2_out_6_3_2525 (protein)
# chain: SSESLRKDARKVLENMGITTAEQLLTLVTAEVNAVKKVASRPDFDRADVAGLRSVLALTRAMVEVAYEELPSVTEADKAEALALIADAEALVEAKAKELE
# B22: traf2_out_3_89_2280 (protein)
# chain: SMEEEEKIKEARENIETWIRGLRKSTRRVAEEMRKEGASLETIKGLIDSSATALLEAFKISLKDKGFDEETIEELVEEAKEELEKIREELKEEAEKAYEE
# B23: traf2_out_13_95_1104 (protein)
# chain: SAETAEKIMKIADEMLDKVEKILEELLKIAKEKGKLEEEIKEALHLARYQSINEAIHKLKELAKKYPEFKEELEAAIKEIEALKKEAGRKVAEILKEEKK
# B24: traf2_out_13_95_1091 (protein)
# chain: SKEVAEKINKIADEMLDKSLALLEKLLKIAEEKGKAVEEIKEAIDLAEYRSINEAIHKLEELAKKYPEFKEELEATIKEIRAIKREAGRKVAEILKEEKE
# B25: traf2_out_13_95_1106 (protein)
# chain: SAETAEKIMEIADEMLDKVEELLEKLLEIAKKKGKLEEEIQEALHLARYRSINEAIHLLKELAKKYPEFKEELEETIEKIEELIREAGRKVAEILKEEKE
# B26: traf2_out_20_38_2033 (protein)
# chain: SEEEEEKRRLEEAIEVANEAYDKYSARVAAWKAAGKTVEEIAEEAKEEVRRLLTEAGLEEEAEILIEDIDRALSSPEAERLIVRILARAEALVYQKKVNE
# B27: traf2_out_11_104_646 (protein)
# chain: LTREQAREFNDFAMEANDKAKELLQEVADFLESRGHEEEAAKVRAELAHPGSGVSTFKNLLEELLPKLDEESRAVAEKAIKELEELQKKVSDKLNELEKK
# B28: traf2_out_20_3_2054 (protein)
# chain: EELLKELEEEEKKLRELIEEIEKLVDPETAEELREALERVEKARKEGLEEYLVALSELRRLLLRLAEEARAAGKEEVAALLEEAAEAAQRAMNIVMKIIE
# B29: traf2_out_18_117_1796 (protein)
# chain: SELEKLQEEFEKTLKEFEEELEEAQRVATKLIEKYPKQLPEEAMDAIVEFGEVKRRVQQLVQEAKAHPNDVEKQKKLVEELKKLLEEMKEIKKKLEEILK
# Molecular target: T1, TRAF2, Q12933
# Assay: median log2 fold change of GCK-ALFA target abundance (FLAG IP / Myc IP barcode read proportion) (log2 ratio); each designed protein is fused to an ALFA-tag nanobody in HEK293 cells to bring the named protein to FLAG-tagged glucokinase (GCK); Myc marks an untargeted standard; higher = target protein stabilised (more abundant)
# Conditions: target protein: 3xFLAG-MCP-GCK-ALFA reporter; HEK293 landing pad (RPLP)
# Method: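 LABEL-seq trans screen in HEK293 landing-pad cells. Each de novo designed 100-aa effector handle, binding the indicated effector (E3 ligase, DUB or autophagy protein), is fused to a constant NbALFA target handle and induced with 2 ug/mL doxycycline. A FLAG-MCP-GCK-ALFA target and a Myc-MCP standard reporter were transfected, and after 48 h circRNA barcodes were recovered by anti-FLAG and anti-Myc IP and sequenced. The value is the median across barcodes (at least 3 per design) of log2(FLAG/Myc read-proportion ratio), with the two transfection replicates pooled. Negative values mean degradation and positive values mean stabilisation of the target.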
row,Binder,median log2 fold change
1,B1,0.305
2,B2,0.0887
3,B3,0.24
4,B4,0.368
5,B5,0.0872
6,B6,-0.0294
7,B7,0.0236
8,B8,-0.00113
9,B9,0.297
10,B10,0.224
11,B11,0.00905
12,B12,0.373
13,B13,-0.974
14,B14,-0.98
15,B15,0.118
16,B16,0.354
17,B17,-0.0301
18,B18,-0.756
19,B19,0.402
20,B20,-0.0311
21,B21,-0.025
22,B22,0.0329
23,B23,-0.841
24,B24,-0.417
25,B25,-0.553
26,B26,-0.971
27,B27,0.185
28,B28,0.588
29,B29,0.186
